Drawing on PubChem BioAssay (NCI), this text covers growth inhibition for ten molecules.

Each structure is given as a SMILES string. About 79,000 compounds went through this panel and 15% of them were active in at least one assay; those are over-represented in the sample as a whole. A number with no mark means an inactive call. Active and inactive are the calls of the source. Cut-off read from the data, not from the text of the source: active = growth inhibition above about 70%; inactive = the rest.

Assay [1] can be described thus: NCI Yeast Anticancer Drug Screen. Data for the rad50 strain (AID 155).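 Note: 0% = growth of vehicle-only cultures of the same strain.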 The following applies: S. cerevisiae rad50 strain growth inhibition, active compounds read high. An outline of the steps: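 Inhibition values express reduced yeast growth in compound-treated cultures relative to vehicle-treated controls.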
Assay [2] is described as follows: NCI Yeast Anticancer Drug Screen. Data for the mec2-1 strain (AID 157). The following applies: S. cerevisiae mec2-1 strain, active compounds read high. An outline of the steps:
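Cells of the genetically defined mec2-1 yeast strain are incubated with test compound. Inhibition of growth is calculated against vehicle-treated controls.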

Assay [3] in a line: NCI Yeast Anticancer Drug Screen. Data for the sgs1 mgt1 strain (AID 161).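 Note: 0% = growth of cultures given vehicle only.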 The following applies: S. cerevisiae sgs1 mgt1 strain, active compounds read high. A digest of the protocol:
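Genetically altered yeast, compound exposure, growth inhibition relative to vehicle.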

The nature of assay [4]: NCI Yeast Anticancer Drug Screen. Data for the cln2 rad14 strain (AID 165).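 Note: 0% = growth equal to vehicle treated cultures.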 The following applies: S. cerevisiae cln2 rad14 strain, active compounds read high. A digest of the protocol:
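The screen exposed genetically defined yeast (cln2 rad14) to test compounds and scored growth inhibition relative to vehicle-treated controls.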

A short description of assay [5]: NCI Yeast Anticancer Drug Screen. Data for the bub3 strain (AID 167). To be noted: S. cerevisiae bub3 mutant strain, active compounds read high. An outline of the steps: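 Steps: expose the mutant yeast strain to compound; grow alongside vehicle-treated cultures; measure growth; express inhibition against the vehicle cultures.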
Assay [6] can be described thus: NCI Yeast Anticancer Drug Screen. Data for the mlh1 rad18 strain (AID 175). The following applies: S. cerevisiae mlh1 rad18 strain growth inhibition, active compounds read high. An outline of the steps:
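Compound-treated yeast growth, normalised to vehicle controls. Strain bears defined DNA repair mutations.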

[7] abbreviates: at 5.0 µM (retest, dose inferred, filed as 0.5).
Setting [8] is: at 50.0 µM (retest, dose inferred, filed as 5.0).

Regarding `NC(CSC1(c2ccc(Cl)cc2)c2ccccc2-c2ccccc21)C(=O)O` (stereo not given), the growth inhibition was 16% in assay [1] (setting [7]); 68% in assay [1] (setting [8]); 68% in assay [1] (at 50.0 µM); 8% in assay [2] (setting [7]); 51% in assay [2] (setting [8]); 61.9% in assay [2] (at 50.0 µM). The growth inhibition in assay [3] (setting [7]) was -1%; in assay [3] (setting [8]), 22%; in assay [3] (at 50.0 µM), 35.1%; in assay [4] (setting [7]) it was -15%; in assay [4] (setting [8]), 59%; in assay [4] (at 50.0 µM) it was 43.8%. Also, the growth inhibition in assay [5] (setting [7]) was 1%; in assay [5] (setting [8]), 44%; in assay [5] (at 50.0 µM), 91.2% (active); in assay [6] (setting [7]), -2%; in assay [6] (setting [8]), 55%; in assay [6] (at 50.0 µM) it was 74.8% (active).
On to `C/C(=N\NC(=S)NC12CC3CC(CC(C3)C1)C2)c1ccccn1`, for which the growth inhibition in assay [1] (setting [7]) was 5%; in assay [1] (setting [8]), 95% (active); in assay [1] (at 50.0 µM) it was 97% (active); in assay [2] (setting [7]), 3%; in assay [2] (setting [8]), 97% (active); in assay [2] (at 50.0 µM) it was 97.9% (active). The growth inhibition in assay [3] (setting [7]) is 6%; in assay [3] (setting [8]) it was 98% (active); in assay [3] (at 50.0 µM), 98% (active); in assay [4] (setting [7]), -5%; in assay [4] (setting [8]), 93% (active); in assay [4] (at 50.0 µM), 94.7% (active). The growth inhibition is 0% in assay [5] (setting [7]); 97% (active) in assay [5] (setting [8]); 97.1% (active) in assay [5] (at 50.0 µM); -7% in assay [6] (setting [7]); 97% (active) in assay [6] (setting [8]); 97.3% (active) in assay [6] (at 50.0 µM).
Turning to `CCOC(CCCl)OCC`, the growth inhibition is 0% in assay [1] (setting [7]); 2% in assay [1] (setting [8]); 7.35% in assay [1] (at 50.0 µM); 0% in assay [2] (setting [7]); 4% in assay [2] (setting [8]); 5.7% in assay [2] (at 50.0 µM). Further, the growth inhibition is -1% in assay [3] (setting [7]); 1% in assay [3] (setting [8]); -2.9% in assay [3] (at 50.0 µM); 0% in assay [4] (setting [7]); -5% in assay [4] (setting [8]); 89.2% (active) in assay [4] (at 50.0 µM). In addition, the growth inhibition in assay [5] (setting [7]) was 1%; in assay [5] (setting [8]), -3%; in assay [5] (at 50.0 µM), 2.35%; in assay [6] (setting [7]), 0%; in assay [6] (setting [8]) it was 3%; in assay [6] (at 50.0 µM), 13.3%.
For the molecule `Cc1ccc(C)c(N(c2ccccc2[N+](=O)[O-])S(C)(=O)=O)c1`, the growth inhibition in assay [1] (setting [7]) was 5%; in assay [1] (setting [8]) it was 20%; in assay [1] (at 50.0 µM), 99.5% (active); in assay [2] (setting [7]) it was 19%; in assay [2] (setting [8]), 36%; in assay [2] (at 50.0 µM) it was 99.5% (active). Also, the growth inhibition is 5% in assay [3] (setting [7]); 22% in assay [3] (setting [8]); 99.6% (active) in assay [3] (at 50.0 µM); 5% in assay [4] (setting [7]); 21% in assay [4] (setting [8]); 99.3% (active) in assay [4] (at 50.0 µM). The growth inhibition was -2% in assay [5] (setting [7]); 16% in assay [5] (setting [8]); 99.4% (active) in assay [5] (at 50.0 µM); -5% in assay [6] (setting [7]); 10% in assay [6] (setting [8]); 99.2% (active) in assay [6] (at 50.0 µM).
For the molecule `CN1C(=O)CCC2[C@@H]3CC=C4C[C@@H](O)CC[C@]4(C)C3CC[C@@]21C` (stereo not given in full), the growth inhibition in assay [1] (setting [7]) was -3%; in assay [1] (setting [8]), 27%; in assay [1] (at 50.0 µM), 16.4%; in assay [2] (setting [7]), 0%; in assay [2] (setting [8]), 11%; in assay [2] (at 50.0 µM) it was 0.3%. Further, the growth inhibition in assay [3] (setting [7]) is 1%; in assay [3] (setting [8]), 59%; in assay [3] (at 50.0 µM), 69.8%; in assay [4] (setting [7]), 10%; in assay [4] (setting [8]) it was 13%; in assay [4] (at 50.0 µM), 28.8%. For the same molecule, the growth inhibition in assay [5] (setting [7]) is 22%; in assay [5] (setting [8]) it was 66%; in assay [5] (at 50.0 µM), 57.7%; in assay [6] (setting [7]), -7%; in assay [6] (setting [8]), 16%; in assay [6] (at 50.0 µM), 70.8% (active).
As for `COc1ccc(/C(Cl)=C(\c2ccc(OCCN(C)C)cc2)c2ccc(OC(=O)C(C)(C)C)cc2)cc1`, the growth inhibition is 23% in assay [1] (setting [7]); 23% in assay [1] (setting [8]); 91.8% (active) in assay [1] (at 50.0 µM); 17% in assay [2] (setting [7]); 17% in assay [2] (setting [8]); 92% (active) in assay [2] (at 50.0 µM). Also, the growth inhibition in assay [3] (setting [7]) is 18%; in assay [3] (setting [8]), 18%; in assay [3] (at 50.0 µM), 92.3% (active); in assay [4] (setting [7]), 10%; in assay [4] (setting [8]), 10%; in assay [4] (at 50.0 µM), 60.4%. Also, the growth inhibition is 20% in assay [5] (setting [7]); 20% in assay [5] (setting [8]); 89.4% (active) in assay [5] (at 50.0 µM); 1% in assay [6] (setting [7]); 1% in assay [6] (setting [8]); 90% (active) in assay [6] (at 50.0 µM).
For the molecule `O=C1C(Br)=C(Sc2ccc([N+](=O)[O-])cc2)C(=O)c2ccccc21`, the growth inhibition in assay [1] (setting [7]) was 56%; in assay [1] (setting [8]), 90% (active); in assay [1] (at 50.0 µM), 93.5% (active); in assay [2] (setting [7]) it was 64%; in assay [2] (setting [8]) it was 94% (active); in assay [2] (at 50.0 µM), 96.7% (active). Further, the growth inhibition is 51% in assay [3] (setting [7]); 96% (active) in assay [3] (setting [8]); 96.6% (active) in assay [3] (at 50.0 µM); 11% in assay [4] (setting [7]); 91% (active) in assay [4] (setting [8]); 84.2% (active) in assay [4] (at 50.0 µM). In addition, the growth inhibition in assay [5] (setting [7]) was 65%; in assay [5] (setting [8]), 96% (active); in assay [5] (at 50.0 µM), 96.6% (active); in assay [6] (setting [7]), 33%; in assay [6] (setting [8]), 92% (active); in assay [6] (at 50.0 µM), 97% (active).
Consider `O=C1/C(=C/c2cccc([N+](=O)[O-])c2)Sc2scc(-c3ccc([N+](=O)[O-])cc3)[n+]21`, for which the growth inhibition in assay [1] (setting [7]) was 7%; in assay [1] (setting [8]), 97% (active); in assay [1] (at 50.0 µM), 85.2% (active); in assay [2] (setting [7]) it was -3%; in assay [2] (setting [8]), 98% (active); in assay [2] (at 50.0 µM) it was 62%. For the same molecule, the growth inhibition in assay [3] (setting [7]) is 6%; in assay [3] (setting [8]), 97% (active); in assay [3] (at 50.0 µM), 94.9% (active); in assay [4] (setting [7]) it was -15%; in assay [4] (setting [8]) it was 97% (active); in assay [4] (at 50.0 µM) it was 59.1%. Further, the growth inhibition is -18% in assay [5] (setting [7]); 98% (active) in assay [5] (setting [8]); 93.1% (active) in assay [5] (at 50.0 µM); 11% in assay [6] (setting [7]); 97% (active) in assay [6] (setting [8]); 93.8% (active) in assay [6] (at 50.0 µM).
In the case of `OCc1c(-c2cccc3ccccc23)sc(-c2cccc3ccccc23)c1CO`, the growth inhibition in assay [1] (setting [7]) is 59%; in assay [1] (setting [8]), 74% (active); in assay [1] (at 50.0 µM) it was 90% (active); in assay [2] (setting [7]), 20%; in assay [2] (setting [8]) it was 85% (active); in assay [2] (at 50.0 µM), 92.8% (active). Also, the growth inhibition in assay [3] (setting [7]) is 44%; in assay [3] (setting [8]), 56%; in assay [3] (at 50.0 µM), 86.8% (active); in assay [4] (setting [7]), 63%; in assay [4] (setting [8]), 81% (active); in assay [4] (at 50.0 µM) it was 86.6% (active). The growth inhibition is 39% in assay [5] (setting [7]); 82% (active) in assay [5] (setting [8]); 86.5% (active) in assay [5] (at 50.0 µM); 65% in assay [6] (setting [7]); 70% (active) in assay [6] (setting [8]); 88.4% (active) in assay [6] (at 50.0 µM).
On to `CC(NNC(=S)N1CC2CCC(CC2)C1)c1nccc2ccccc12` (stereo not given), for which the growth inhibition was 98% (active) in assay [1] (setting [7]); 96% (active) in assay [1] (setting [8]); 98.7% (active) in assay [1] (at 50.0 µM); 98% (active) in assay [2] (setting [7]); 96% (active) in assay [2] (setting [8]); 99% (active) in assay [2] (at 50.0 µM). For the same molecule, the growth inhibition in assay [3] (setting [7]) was 98% (active); in assay [3] (setting [8]), 96% (active); in assay [3] (at 50.0 µM), 99% (active); in assay [4] (setting [7]), 97% (active); in assay [4] (setting [8]) it was 95% (active); in assay [4] (at 50.0 µM) it was 98.3% (active). In addition, the growth inhibition in assay [5] (setting [7]) was 97% (active); in assay [5] (setting [8]), 94% (active); in assay [5] (at 50.0 µM) it was 99% (active); in assay [6] (setting [7]), 98% (active); in assay [6] (setting [8]), 96% (active); in assay [6] (at 50.0 µM) it was 99.1% (active).
